# Records with an inconclusive call do not appear. Active and inactive are the calls of the source. How the source made its calls, unless noted: active means hit-call score of the fitted dose curve at least 0.9, where 1 is the maximum; inconclusive means response in the unintended direction; inactive means score below 0.9.
# System: not listed separately
# Experiment: STM_H9_OrnCyssISnorm_ratio: Stemina devTOX quickPredict H9 human embryonic stem cell (hESC)-based Assay for Ornithine (ORN):Cystine (CYSS) Ratio (AID 2283714)
# Summary of the method: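 Undifferentiated H9 hESCs exposed 72 h, media and compound replaced every 24 h; final 24-h conditioned media deproteinized and analysed by UPLC-HRMS against C13 spike-ins. Value is the internal-standard-normalized ORN/CYSS ratio versus 0.1% DMSO.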
SMILES,AC50,outcome
Oc1cccc2ccccc12,7.48 µM (active),
CCCCCC[C@@H](O)C/C=C\CCCCCCCC(=O)O,30.9 µM (active),
CC[N+](CC)(CC(=O)Nc1c(C)cccc1C)Cc1ccccc1 (tested in a mixture with another compound),,inactive

# System: not listed separately
# Experiment: ACEA_AR_agonist_AUC_viability: ACEA Biosciences xCELLigence Real-Time Cell Analysis on Androgen Receptor Agonism for Viability (AID 2283775);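 on AC50: viability read 80 hours after compound addition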
# Summary of the method: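 Read-out is area under the impedance curve at 80 h post-dose in 22Rv1 cells, with DMSO as baseline and signal loss taken as reduced viability. Compounds ran in duplicate from 100 uM final.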
SMILES,outcome,AC50
O=C(O)/C=C/C(=O)O,inactive,
O=S(=O)(O)c1cccc2ccccc12,inactive,
CCO[Si](CCCN)(OCC)OCC,inactive,
CCCCCCC1CCC(=O)O1 (centres undefined),inactive,
CCC(C)=NO,inactive,
C=C1CC[C@H]2C[C@@H]1C2(C)C,inactive,
COC(=O)[C@]1(C)CCC[C@@]2(C)[C@H]1CC=C1C=C(C(C)C)CC[C@@H]12,,0.333 µM (active)
c1ccc(CNc2ncnc3nc[nH]c23)cc1,inactive,
Oc1cccc2ccccc12,inactive,
CCCCCC[C@@H](O)C/C=C\CCCCCCCC(=O)O,inactive,
CC[N+](CC)(CC(=O)Nc1c(C)cccc1C)Cc1ccccc1 (tested in a mixture with another compound),inactive,

# System: not listed separately
# Experiment: ACEA_AR_antagonist_AUC_viability: ACEA Biosciences xCELLigence Real-Time Cell Analysis on Androgen Receptor Antagonism for Viability (AID 2283776);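 further: area under impedance growth curve at 80 h after dosing as viability; hits lower the growth signal relative to DMSO meaning cytotoxicity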
# Summary of the method: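 22Rv1 human prostate cancer cells were seeded on electrode plates, monitored overnight, then exposed to eight 1:4 dilutions from 100 uM final. Impedance-based growth kinetics at 80 h gave an AUC viability endpoint normalized to DMSO.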
SMILES,outcome,AC50
O=C(O)/C=C/C(=O)O,inactive,
O=S(=O)(O)c1cccc2ccccc12,inactive,
CCCCCCC1CCC(=O)O1 (centres undefined),inactive,
CCC(C)=NO,,50 µM (active)
C=C1CC[C@H]2C[C@@H]1C2(C)C,inactive,
Cc1cc2nc3c(=O)[nH]c(=O)nc-3n(C[C@H](O)[C@H](O)[C@H](O)CO)c2cc1C,inactive,
c1ccc(CNc2ncnc3nc[nH]c23)cc1,inactive,
Oc1cccc2ccccc12,inactive,
CCCCCC[C@@H](O)C/C=C\CCCCCCCC(=O)O,inactive,
CC[N+](CC)(CC(=O)Nc1c(C)cccc1C)Cc1ccccc1 (tested in a mixture with another compound),inactive,

# System: not listed separately
# Experiment: ACEA_ER_AUC_viability: ACEA Biosciences xCELLigence Real-Time Cell Analysis on Estrogen Receptor Agonism for Viability (AID 2283782);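 further: continuous compound exposure with impedance area under curve over 80 h; hit means loss of impedance signal meaning reduced cell growth or viability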
# Summary of the method: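 T47D cells preconditioned in phenol red-free RPMI with charcoal-stripped FBS, then dosed with 8-point 1:4 series from 100 uM (up to 0.5% DMSO). Impedance monitored up to ~80 h; area-under-curve loss versus DMSO taken as viability.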
SMILES,outcome,AC50
O=C1CCCCCCCCCCCCCC1,inactive,
CCCC(=O)OC/C=C(\C)CCC=C(C)C,,68.8 µM (active)
CCCCCCC(O)CCCCCCCCCCC(=O)OC (centres undefined),inactive,
O=C(O)/C=C/C(=O)O,inactive,
O=S(=O)(O)c1cccc2ccccc12,inactive,
C/C=C(\C)C(=O)OCC/C=C\CC,inactive,
CC/C=C\CC/C=C/C(OCC)OCC,,82.5 µM (active)
C=CCOCC(CC)(CO)COCC=C,inactive,
CN1CCCC1,inactive,
CCO[Si](CCCN)(OCC)OCC,inactive,
CCCCCCC1CCC(=O)O1 (centres undefined),inactive,
CCC(=O)OCc1ccc(OC)cc1,,39.9 µM (active)
CCC(C)=NO,inactive,
COc1cccc(OC)c1C(=O)O,inactive,
C=C1CC[C@H]2C[C@@H]1C2(C)C,inactive,
CCCCCC1CCCC(=O)O1 (centres undefined),inactive,
COC(=O)[C@]1(C)CCC[C@@]2(C)[C@H]1CC=C1C=C(C(C)C)CC[C@@H]12,,73.3 µM (active)
Cc1cc2nc3c(=O)[nH]c(=O)nc-3n(C[C@H](O)[C@H](O)[C@H](O)CO)c2cc1C,,47 µM (active)
O=C(OCc1ccccc1)c1ccccc1,,76.8 µM (active)
CCCCCCC1CCCC(=O)O1 (centres undefined),inactive,
c1ccc(CNc2ncnc3nc[nH]c23)cc1,inactive,
CC(C)=CCOC(=O)c1ccccc1,,50 µM (active)
CN(C)c1ccc(C(c2ccccc2)c2ccc(N(C)C)cc2)cc1,,75.8 µM (active)
CCCCCC[C@@H](O)C/C=C\CCCCCCCC(=O)O,inactive,

# System: not listed separately
# Experiment: STM_H9_NormalizedViability: Cytotoxicity Assessment at 120 hours in the Stemina devTOX quickPredict H9 human embryonic stem cell (hESC)-based Assay (AID 2283784)
# Summary of the method: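 Undifferentiated H9 hESCs kept pluripotent were exposed to compound, with media and chemical replaced every 24h. CellTiter-Fluor protease-substrate fluorescence was background-corrected and normalized per plate to the 0.1% DMSO vehicle; signal loss indicates reduced viability.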
row,SMILES,outcome
1,Oc1cccc2ccccc12,inactive
2,CCCCCC[C@@H](O)C/C=C\CCCCCCCC(=O)O,inactive
3,CC[N+](CC)(CC(=O)Nc1c(C)cccc1C)Cc1ccccc1 (tested in a mixture with another compound),inactive

# System: Sodium/Iodide Symporter (NIS), SLC5A5 (gene 6528)
# Experiment: CPHEA_Stoker_NIS_Inhibition_RAIU: CPHEA's Radioactive Iodide Uptake (RAIU) Assay for Sodium/Iodide Symporter (NIS) Inhibition, Stoker and Laws Labs (AID 2283841)
# Summary of the method: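 hNIS-HEK293T-EPA cells incubated 2 h at room temperature with compound (0.001–100 uM, 0.5% DMSO) and 329 pM final 125I in HBSS/10 mM HEPES, pH 7.4. Intracellular 125I counted; normalised to DMSO maximal uptake, triplicate, three biological replicates.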
SMILES,outcome,AC50
COC(=O)[C@]1(C)CCC[C@@]2(C)[C@H]1CC=C1C=C(C(C)C)CC[C@@H]12,inactive,
Cc1cc2nc3c(=O)[nH]c(=O)nc-3n(C[C@H](O)[C@H](O)[C@H](O)CO)c2cc1C,,25.8 µM (active)
O=C(OCc1ccccc1)c1ccccc1,inactive,
CCCCCC[C@@H](O)C/C=C\CCCCCCCC(=O)O,inactive,

# System: not listed separately
# Experiment: CPHEA_Stoker_NIS_Cytotoxicity: Cytotoxicity Assessment for CPHEA's Radioactive Iodide Uptake (RAIU) Assay for Sodium/Iodide Symporter (NIS) Inhibition, Stoker and Laws Labs (AID 2283897)
# Summary of the method: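 hNIS-HEK293T-EPA cells, human NIS expressed in HEK293T, treated 2 h with chemicals (0.001–100 uM, 0.5% final DMSO). ATP content read by CellTiter-Glo luminescence; loss of signal analysed relative to DMSO.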
row,SMILES,outcome
1,COC(=O)[C@]1(C)CCC[C@@]2(C)[C@H]1CC=C1C=C(C(C)C)CC[C@@H]12,inactive
2,Cc1cc2nc3c(=O)[nH]c(=O)nc-3n(C[C@H](O)[C@H](O)[C@H](O)CO)c2cc1C,inactive
3,O=C(OCc1ccccc1)c1ccccc1,inactive
4,CCCCCC[C@@H](O)C/C=C\CCCCCCCC(=O)O,inactive

# System: not listed separately
# Experiment: CCTE_Harrill_HTTr_Viability_MCF7: CCTE's 6-hour Cell Viability Assessment for the High-Throughput Transcriptomics (HTTr) Platform, in MCF-7 cells cultured in DMEM + 10% fetal bovine serum, Harrill Lab (AID 2284010; active means hit-call score of the fitted dose curve at least 0.9, where 1 is the maximum; inactive means score below 0.9)
# Summary of the method: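 Membrane integrity was scored by high-content imaging of propidium iodide dye exclusion after a 6 h exposure across an eight-point dilution series. Data were fitted bidirectionally relative to DMSO as negative control and baseline.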
row,SMILES,outcome
1,CNC(=C[N+](=O)[O-])NCCSCc1csc(CN(C)C)n1,inactive
2,O=C(O)/C=C/C(=O)O,inactive
3,CCc1cc(C(N)=S)ccn1,inactive
4,CCC(C)=NO,inactive
5,Cc1cc2nc3c(=O)[nH]c(=O)nc-3n(C[C@H](O)[C@H](O)[C@H](O)CO)c2cc1C,inactive
6,O=C(OCc1ccccc1)c1ccccc1,inactive
7,c1ccc(CNc2ncnc3nc[nH]c23)cc1,inactive
8,Oc1cccc2ccccc12,inactive
9,CCCCCC[C@@H](O)C/C=C\CCCCCCCC(=O)O,inactive
10,CC[N+](CC)(CC(=O)Nc1c(C)cccc1C)Cc1ccccc1 (tested in a mixture with another compound),inactive
